Only some compounds are listed: those with a hit (about 6.1% of all), similar ones and a draw of the others.
D1 ag: agonists of human D1 dopamine receptor; P21728; HEK293 T-REx D1 cells, calcium flux, agonist mode; activation, % at 2 µM; 360,000 compounds, 1% hits; in the data active = activation above about 30%
Target sequence (P21728 whole entry, looked up): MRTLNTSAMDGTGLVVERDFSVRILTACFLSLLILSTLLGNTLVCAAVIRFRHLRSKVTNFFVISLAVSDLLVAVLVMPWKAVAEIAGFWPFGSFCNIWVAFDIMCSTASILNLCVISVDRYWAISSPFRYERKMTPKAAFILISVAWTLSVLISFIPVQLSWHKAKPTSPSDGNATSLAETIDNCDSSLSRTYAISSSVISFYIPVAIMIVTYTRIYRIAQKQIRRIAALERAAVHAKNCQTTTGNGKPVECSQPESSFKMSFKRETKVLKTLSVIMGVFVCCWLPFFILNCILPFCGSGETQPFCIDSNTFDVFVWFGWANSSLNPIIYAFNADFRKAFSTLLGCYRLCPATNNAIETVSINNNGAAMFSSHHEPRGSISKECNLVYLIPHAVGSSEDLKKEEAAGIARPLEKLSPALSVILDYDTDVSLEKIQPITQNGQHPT
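Agonism was scored from calcium flux recorded over 180 s (1 read/s) after pintool compound addition, following a 10-cycle baseline. Cells were inducible force-coupled HEK293 TREx D1, plated overnight at 30 C and loaded with no-wash calcium dye.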
DRD3 agonist: D3 dopamine receptor (human) agonism. P35462. D3R DiscoveRx beta-arrestin cells, luminescence, 90 min. max activation, %. 410,000 compounds, 0.58% hits; in the data active = max activation above about 30%
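Agonist mode: compounds and dopamine controls were applied to plated cells for 90 min at 37 degrees C after an overnight attachment at 1500 cells/well. Luminescent read-out followed 30 - 60 minutes at room temperature with DiscoveRx detection reagent.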
D1 PAM: enhances dopamine response at the human D1 receptor. P21728. HEK293 TREx D1 cells, calcium flux, dopamine EC20 potentiation. 360,000 compounds, 0.036% hits. potentiation, % at 10 µM; in the data active = potentiation above about 30%
D1 antagonist: human D1 dopamine receptor antagonism | HEK293 TREx D1 cells, calcium flux, dopamine EC80; stronger effect = lower value | activity change, negative = inhibition, % at 10 µM | 360,000 compounds, 3.2% hits | AID 504652; in the data active = activity change below about -30%
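Cells carrying a force-coupled, tetracycline-inducible human D1 receptor report calcium flux. Each well gets a 10 s baseline, compound with 180 s monitoring, then an EC80 dopamine stimulus with a second 180 s kinetic read.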
DRD3 antagonist: blocks the human D3 dopamine receptor; D3R cells, DiscoveRx beta-arrestin luminescence, antagonist mode; stronger effect = lower value; max response, negative = inhibition, %; 360,000 compounds, 2.5% hits; AID 652054; in the data active = max response below about -50%
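Cells expressing the human receptor were seeded at 1500 cells/well, incubated overnight at 37 degrees C in 5% CO2, then exposed to library compounds with dopamine controls for 90 minutes at 37 degrees C before luminescent detection.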
A number is an active result; - = inactive; ? = inconclusive; . = no result given.

SMILES | D1 ag | DRD3 agonist | D1 PAM | D1 antagonist | DRD3 antagonist
COc1ccc(Cl)cc1NC(=O)Cn1c(=O)n(-c2ccc(C)cc2)c(=O)c2ccc(C(=O)NCc3ccccc3Cl)cc21 | - | - | - | - | .
O=C(NC(c1ccccc1)c1ccsc1)C1CCN(Cc2ccccc2)CC1 (configuration not stated) | . | - | . | . | ?
Cc1nc(C)c(-c2csc(N)n2)s1 | - | - | - | -31.0 | -
COc1ccc(/C(N)=N/OC(=O)CCCN2C(=O)c3ccccc3C2=O)cc1OC | - | 40.6 | - | - | -
Cc1ccc(C(=O)CCC(=O)OCc2nnc(-c3ccccc3)o2)cc1 | - | - | - | - | -60.1
CC(/C=N/Nc1nc(N2CCCCC2)nc(N2CCCCC2)n1)=C\c1ccccc1 | - | 39 | - | - | -
Cc1ccc(N2C(=O)CCSC23C(=O)N(Cc2ccccc2)c2ccccc23)cc1F (configuration not stated) | - | - | - | - | .
CCOC(=O)c1cc(-c2csc(-c3ccc(C(F)(F)F)cc3)n2)on1 | - | - | - | - | -
COc1ccc(C)cc1NC(=O)CSc1nc(=O)[nH]c2c1CCCC2 | 31 | - | - | . | .
CCOc1ccc(NC(=O)C(C)Sc2nnc3cc(C)c4ccccc4n23)cc1 (configuration not stated) | - | - | - | - | .
CCCOc1ccc(CNC(=O)C2CCN(C(=O)N3CCOc4ccccc43)CC2)cc1 | - | - | - | -32 | -
CC(=O)Oc1ccccc1C(=O)C=Cc1cccc([N+](=O)[O-])c1 | . | - | . | . | -56.0
CC(C)NC[C@@H](O)c1ccc(O)c(O)c1 | - | - | - | -32 | -
CCOc1ccc(CCNC(=O)C(O)c2ccccc2)cc1 (configuration not stated) | - | - | - | - | -
CCCCOC(=O)CC(CC(=O)OCCCC)(OC(C)=O)C(=O)OCCCC | . | - | . | . | .
O=C(Nc1cc(F)ccc1F)C1COc2ccccc2C1 (configuration not stated) | - | - | - | - | .
COc1ccc(-c2cc3nc(C)c(CCC(=O)N4CCN(c5ccc(F)cc5)CC4)c(C)n3n2)c(OC)c1 | - | - | - | - | .
Cc1cc(C)c(S(=O)(=O)N2CCC(n3c(C(F)(F)F)nc4cccnc43)CC2)c(C)c1 | - | - | - | - | .
CCCCn1c(-c2ccc(F)c(F)c2)nc2cc3[nH]c(=O)c(C(C)C)nc3cc21 | - | - | - | - | -
COCCNC(=O)c1ccc2c(c1)NC(=O)CS2 | - | - | - | - | -
CCCCC(c1nnnn1C1CCCC1)N1CCN(C2CCCCC2)CC1 (configuration not stated) | - | - | - | - | -60.0
COc1cc2c(cc1OC)C(c1cc3cc(C)ccc3[nH]c1=O)N(C(=O)c1ccco1)CC2 (configuration not stated) | - | 37.3 | - | - | -
CC(C)(C)OC(=O)NCCc1nnc(SCc2ccccc2)o1 | - | - | - | - | -
COCCNCCCOc1ccc(Br)cc1Cl | - | - | - | - | -78
O/N=C/c1ccccc1OCc1ccc(Cl)cc1 | - | - | - | - | -
SMILES | D1 ag | DRD3 agonist | D1 PAM | D1 antagonist | DRD3 antagonist
Cc1nc2ccc(NS(=O)(=O)c3ccc4c(c3)OCCO4)cc2s1 | - | - | - | -31 | -
CCC(Oc1ccccc1)C(=O)Nc1ccc(C)c(S(=O)(=O)N2CCOCC2)c1 (configuration not stated) | - | - | - | - | -
O=C1CN(C(=O)c2ccc(S(=O)(=O)N3CCCC3)cc2)C(c2ccccc2)c2cc(Br)ccc2N1 (configuration not stated) | - | - | - | - | .
COc1ccc(Nc2nc(-c3sc(C)nc3C)cs2)c(OC)c1 | - | - | - | -43 | -
COc1ccc(Br)cc1S(=O)(=O)N1CCCC1 | - | - | - | -36.4 | -
C/C(=N\N=C(N)N)c1ccc(Cl)cc1Cl | - | - | - | -36 | ?
O=C(NC(C(=O)c1ccccc1)N1CCOCC1)c1ccccc1 (configuration not stated) | - | - | - | - | -
CCc1ccc(Nc2nnc(-n3nc(C)cc3C)c3ccccc23)cc1 | - | - | - | - | .
